RMI FANCM FP: blocks RMI1/RMI2 complex binding to FANCM MM2 peptide | 70,000 compounds, 0.58% hits | AID 1159607 | FP signal (polarization) at 33 µM | Fluorescence polarization, RMI core complex with F-MM2 peptide; stronger effect = lower value; in the data active means FP signal below about 40
* = called active by the depositor; ! = repeats disagree. The entries come from a sample that favours hits as a whole.

SMILES	RMI FANCM FP
COc1ccc(-c2cc(-c3ccccc3)nc3sc(C(=O)NCC4CCCO4)c(N)c23)cc1 (configuration not stated)	9*
Cc1nc(-c2ccccn2)n[nH]1	63
CCN(CC)CCN(C(=O)c1ccc(S(=O)(=O)N(CC)c2ccccc2)cc1)c1nc2cc3c(cc2s1)OCCO3	40*
O=C(Nc1scc2c(C(=O)O)nn(-c3ccc(C(F)(F)F)cc3)c(=O)c12)c1c(F)cccc1Cl	59
O=C1C([N+](=O)[O-])=C(O)c2cccc3cccc1c23	-1*
CN1C(=O)c2cccc(NC(=O)c3c(F)cccc3Cl)c2C1=O	69
Cc1ccc(N2CC(c3nc(-c4ccc(Br)cc4)no3)CC2=O)cc1 (configuration not stated)	97
CCOC(=O)c1c(N=c2oc3c(OC)cccc3cc2C(=O)Nc2ccc(C)cc2)sc2c1CCCC2	58
O=C(CN1C(=O)/C(=C\c2cccs2)SC1=S)Nc1cccc(Br)c1	59
CSc1ccccc1NC(=O)c1cc2nc(C)ccc2o1	58
CCCN1CCCc2cc(CCNC(=O)Cc3ccc(F)cc3)ccc21	28*
O=C1NC2=C(C(=O)N(CCc3ccccc3)C2)C(c2cccs2)N1 (configuration not stated)	52
OC(c1ccccc1)c1nc2ccccc2[nH]1 (configuration not stated)	60
CN1CCCN(C(c2ccccc2)c2ccc(Cl)cc2)CC1 (configuration not stated)	-4*
COC(=O)CNCC(=O)OC	62
O=C(NCCOc1ccc2nnc(-c3ccccc3)n2n1)c1ccc(Cl)cc1Cl	68
COc1cc(-c2ccc(=O)n(CC(=O)Nc3ccc(F)cc3F)n2)cc(OC)c1OC	56
O=S(=O)(c1ccc(Cl)cc1)N1CCC(c2nc(-c3ccccc3F)no2)CC1	67
CC(C)(C)c1nc(N)nc(NNS(=O)(=O)c2ccccc2C(F)(F)F)n1	53
COc1ccc(Cl)cc1NC(=O)N1CCCCC1	65
O=C(O)/C=C/CN1C(=O)c2cccc3cccc(c23)C1=O	61
O=C1c2c(O)cccc2Cc2cccc(O)c21	-5*
C(/C=C/c1ccco1)=N/Nc1nnc(-c2ccccc2)c(-c2ccccc2)n1	21*
COc1ccc(N2CCN(CCNC(=O)c3ccccc3C)CC2)cc1	68
COCCNC(=O)Cc1cn(Cc2ccc(F)cc2)c2ccccc12	65
SMILES	RMI FANCM FP
O=c1ccc2cc(N=Cc3cc(Cl)cc(Cl)c3O)ccc2o1	30*
COc1ccc(-c2n[nH]c(=O)c3nc(C)sc23)cc1	73
Cc1nc2scc(C)n2c(=O)c1NC(=O)c1c(F)cccc1Cl	55
O=C(O)C=Cc1ccc(O)c(O)c1	60
COc1ccc(S(=O)(=O)Nc2cc(-c3c(O)ccc4ccccc34)c(O)c3ccccc23)cc1	58
COc1ccc(/C=C2/SC(=S)N(NC(=O)c3csc4c3CCCC4)C2=O)cc1	74
Cc1nnc(NC(=O)c2csc(Nc3ccccc3)n2)s1	63
CCCN1CCCc2cc(CCNC(=O)COCC)ccc21	27*
Cn1c(=O)c2c(O)c(C=NCc3ccccc3)c(=O)n(-c3ccccc3)c2n(C)c1=O	56
Cc1cc(NC(=O)C(=O)NCc2cccnc2)no1	52
CCOC(=O)N1CCc2c(sc(NC(=O)CCS(=O)(=O)c3ccccc3)c2C(N)=O)C1	69
COC(=O)c1ccc2nsnc2c1	61
O=C1c2cccc3c([N+](=O)[O-])ccc(c23)C(=O)N1Cc1cccnc1	-13
CC(=O)OC(OC(C)=O)c1ccc(S(C)(=O)=O)cc1	55
Clc1ccc(-c2nnc(CSc3nnc(SCC4CC4)s3)o2)cc1	64
CCN1CCCc2cc(CCNC(=O)c3ccc(OC)c(OC)c3)ccc21	61
CC(C)N1CCc2c(sc(NC(=O)c3ccn(C)n3)c2C(N)=O)C1	74
COc1ccc(Cl)c2sc(NCC3CCCO3)nc12 (configuration not stated)	67
Cc1ccc(Cn2c(N3CCN(Cc4cc(C)ccc4C)CC3)nc3c2c(=O)[nH]c(=O)n3C)cc1	53
C=CC(=O)Oc1ccc(N2C(=O)c3cccc([N+](=O)[O-])c3C2=O)cc1	58
CC(C)N1CCc2c(sc(NC(=O)c3ccc(Cl)s3)c2-c2nc3ccccc3s2)C1	-19*
Cc1ccc(C)c(-c2cc(-c3nc(-c4ccc5c(c4)OCO5)no3)[nH]n2)c1	97
O=[N+]([O-])c1cccc(-c2nc(S(=O)(=O)c3ccccc3)c(N3CCCCCC3)o2)c1	56
Oc1c(Cl)cc(Cl)cc1C=Nc1ccc(N2CCOCC2)cc1	50
Cc1[nH]c2ccccc2c1C(c1ccc(C(C)C)cc1)c1c(C)[nH]c2ccccc12	29*
SMILES	RMI FANCM FP
Cc1sc(N=Cc2ccco2)c(C#N)c1C	-16*
CC(=O)C1C(=O)c2cccc([N+](=O)[O-])c2C1=O (configuration not stated)	53
C#CC(C)(C)NCc1c(C)c(C)c(C)c(C)c1C	55
CCOc1ccc(-n2c(SCc3nc(-c4ccccc4C)no3)nc3ccsc3c2=O)cc1	75
O=Cc1cccc2cccnc12	60
CC(C)S(=O)(=O)Nc1ccc2c(c1)NC(=O)C(C)(C)CO2	70
O=C(Nc1cnc2ccccc2c1)C1CCN(c2ccc(-c3ccco3)nn2)CC1	26*
CC(C)N1CCc2c(sc(NC(=O)c3c(F)cccc3F)c2-c2nc3ccccc3s2)C1	-10*
Cc1ccc(-c2ccc(=O)n(CCCC(=O)Nc3cc(C)no3)n2)cc1	59
O=C(CSC1CN(C(c2ccccc2)c2ccccc2)C1)N/N=C/c1ccc(Cl)cc1Cl	59
O=C(O)c1ccc(C(=O)O)s1	54
CC(=O)OCC(=O)[C@@]1(O)CC[C@H]2[C@@H]3CCC4=CC(=O)CC[C@]4(C)[C@H]3C(=O)C[C@@]21C	58
COc1cccc(CSc2nc(CC(=O)Nc3nc(C)cs3)cc(=O)[nH]2)c1	44
COCC(=O)Nc1ccc2c(c1)N(C)C(=O)C(C)(C)CO2	71
COCCN1CCCc2ccc(N)cc21	-72*
O=C(Nc1ccccc1)Nc1nc(C(=O)NCc2cccs2)cs1	79
Oc1cc(O)c2c(c1)O[C@H](c1cc(O)c(O)c(O)c1)[C@H](O)[C@H]2c1c(O)cc(O)c2c1O[C@H](c1cc(O)c(O)c(O)c1)[C@H](O)[C@H]2c1c(O)cc(O)c2c1O[C@H](c1cc(O)c(O)c(O)c1)[C@H](O)C2	-7*
COC(=O)c1ccccc1NS(=O)(=O)c1cccc2cccnc12	61
CSc1c2c(c(C#N)c3nc4ccccc4n13)CCCC2	73
CCn1nccc1C(=O)Nc1ccc2c(c1)C(=O)NC2=O	68
CCNC(=O)c1csc(Nc2ccc(S(C)(=O)=O)cc2)n1	63
Fc1ccc2nc(Cl)sc2c1	56
O=C(O)c1cccc(Nc2nc3ccccc3nc2NS(=O)(=O)c2ccc(F)cc2)c1	58
